Tgondii IFNg – T. gondii growth inhibition with IFN-gamma, primary screen, cell-based; Toxoplasma gondii growth in IFN-gamma-treated host cells; stronger effect = lower value; activity change, negative = inhibition, % (no concentration beside the values); 3.8% of 69,000 active; in the data active = activity change below about -70%, passing the limit was not always enough;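 note: host cells are HeLa cells infected with Toxoplasma gondii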
Active calls of the source: *; i = inactive; ! = repeats disagree. Only a selection was taken, and hits are over-represented in it overall.

SMILES | Tgondii IFNg
CCN1CCC2(CN(c3ncccn3)CC23CCN(Cc2ccccn2)CC3)C1=O (stereo not given) | -35
COc1cccc(CCNC(=O)c2cc3c(c4ccccc4n3C(C)C)n2C(=O)N(C)C)c1 | -13
CCN(CC)C(=O)C1CCCN(c2nccc(CCC(F)(F)F)n2)C1 (stereo not given) | -12
CC1=C(C(=O)Nc2ccc(Cl)cc2)C2(CCN(Cc3ccccc3)CC2)OC1=O | -30
CN1CCN(c2cc(C(=O)Nc3ccc(OCc4ccccc4F)cc3)ccn2)CC1 | -76*
Cc1c(C)c(C)c(C(=O)CCc2cccc(NC(=O)C3CCC3)c2)c(C)c1C | -92*
CN(c1ccc(C(=O)NC2CCCCC2)cc1)S(=O)(=O)c1cccs1 | 35
O=C(O)CSc1nc2ccccc2n1Cc1ccccc1 | 13
CCOc1ccc(S(=O)(=O)c2ccc(Cl)cc2)cc1 | 16
O=c1[nH]c2cc3c(cc2cc1CNc1cccc2c1CCCC2)OCCO3 | 7
COc1ccc(NC(=O)C(=O)NCCc2sc(-c3ccc(F)cc3)nc2C)cc1OC | -4
CCc1ccc(S(=O)(=O)N2CCC3(CCCN(Cc4c(C)noc4C)C3)C2)cc1 (stereo not given) | -72*
Cc1nc2ncccn2c1C(=O)N1CCCC(CO)(CCc2ccccc2)C1 (stereo not given) | -5
CC1CCC(NC(=O)CN2C(=O)CCc3cc(S(=O)(=O)N4CCOCC4)ccc32)CC1 (stereo not given) | -25
COc1cc(CNc2ccc(N3CCOCC3)cc2)ccc1OCc1ccccc1F | -17
O=C1C[C@H]2CC[C@@H](CN1)N2C(=O)c1ccc(-c2noc(C3CC3)n2)cc1 | -9
Oc1c(Cl)cc(Cl)cc1C1Nc2cc(Cl)c(C(F)(F)F)cc2N1 (stereo not given) | -88*
Cc1ccc(-c2nnc(-c3nc(NCc4cccc(C)c4)c4ccccc4n3)o2)cc1 | 24
O=C(Nc1ccccc1)c1cc2n(n1)CCN(C(=O)c1csnn1)C2 | 39
CC(=O)O[C@]1(C(C)=O)CC[C@H]2[C@@H]3C=CC4=CC(=O)CC[C@]4(C)[C@H]3CC[C@@]21C | 14
C=Cn1cc(CN2CCn3nc(-c4ccc(F)cc4)nc3C2)c(C)n1 | 29
COc1ccc(-c2c(C#N)c(N)nc3c2CCc2ccccc2-3)cc1OC | -86*
O=C(c1c(F)cccc1F)N1CCOC(c2ccc(Cl)cc2)C1 (stereo not given) | -79*
O=c1nc(Nc2ccc(OC(F)(F)F)cc2)c2ccccc2o1 | -62
CNC(=O)c1ccc(-c2nc(CN3CCN(S(=O)(=O)c4ccc(OC)cc4)CC3)c(C)o2)cc1 | 14
SMILES | Tgondii IFNg
O=C(NCCSCc1ccco1)c1cnn(-c2ccccc2)c1C(F)(F)F | 8
CCSc1nnc(NC(=O)CCc2ccc(C)o2)s1 | 19
CCC(=O)NCCc1csc(C2CCCN(C(=O)/C=C/c3cccc(Cl)c3)C2)n1 (stereo not given) | -79*
N#Cc1c(=N)nc2oc3ccc(Cl)cc3c3c(C#N)c(N)[nH]c1c23 | -75*
Cc1cccc(C)c1NS(=O)(=O)c1cc2c3c(c1)CCC(=O)N3CCC2 | -3
Cc1noc(C)c1NC(=O)Nc1ccc2c(c1)C(=O)N([C@@H](C)CO)C[C@@H](C)[C@@H](CN(C)S(=O)(=O)c1cccs1)OCCCC[C@@H](C)O2 | 3
CC(=O)NCc1cccc(-c2cccc(NC(C)=O)c2)c1 | -3
CC(=O)N1CCO[C@H]2CCN(Cc3cncn3C)C[C@H]21 | i
CC(C)(C)c1nc(CN2CC(c3ccncc3)C2)no1 | 14
CC(C)C1CN(C(=O)Cc2ccccn2)CCC(=O)N1Cc1ccc(F)cc1 (stereo not given) | 2
Cc1cccc(C)c1NC1=NC(=S)N(c2cccc(Cl)c2)C12CCCC2 | -59
CC1=C(C(=O)NCC(C)c2ccccc2)C2(CCN(S(C)(=O)=O)CC2)OC1=O (stereo not given) | 40
COc1ccc(-c2nc3c(s2)CN(S(=O)(=O)c2ccc(C)cc2)CC3)cc1 | -76*
COc1ccc(-c2cc(C3CCN(C(C)=O)CC3)ccn2)cc1 | 74
C[C@@H](NC(=O)C[C@H]1CC[C@@H]2[C@@H](COc3ccc(NS(=O)(=O)c4ccc(Cl)cc4)cc3C(=O)N2C)O1)c1ccccc1 | -89*
CCOc1cccc(C2c3[nH]c4ccccc4c3CCN2C(=O)c2cccc(C)c2)c1 (stereo not given) | -112*
CCOC(=O)CSc1nc2ccccc2n1CC(=O)Nc1ccccc1-c1ccccc1 | -15
CO[C@H]1CN(C)C(=O)c2cc(NS(=O)(=O)c3cccc(Cl)c3)ccc2OC[C@@H](C)NC[C@H]1C | -61
CCOc1ccc(S(=O)(=O)n2cc(F)c(=O)[nH]c2=O)cc1 | -85*
C[C@@H]1CN([C@@H](C)CO)C(=O)c2cccc(NC(=O)c3nc4ccccc4s3)c2O[C@@H]1CN(C)C(=O)Nc1ccc2c(c1)OCO2 | -43
CCCN1C(=O)C2(NCCc3c2[nH]c2ccc(OC)cc32)c2cc(Br)ccc21 (stereo not given) | 53
CC1CCc2cc(F)ccc2N1C(=O)CSc1ncc(-c2ccccc2)n1C1CCCC1 (stereo not given) | -80*
CCN(CC)c1ncnc2c1cnn2CC(=O)NCCOC | -16
Cc1cc(C)n(CC(C)n2cc(-c3nccn3C)nn2)n1 (stereo not given) | 2
CCOc1ccc(-c2nc3c(s2)CN(S(=O)(=O)c2ccccc2C)CC3)cc1 | -94*
SMILES | Tgondii IFNg
CN(C)C(=O)N1CCC(c2nnc3ccc(C(=O)NCCc4ccncc4)cn23)C1 (stereo not given) | 11
COc1ccc(OC)c(S(=O)(=O)NCCc2csc(-c3ccc(Cl)cc3)n2)c1 | 18
O=C(CN1CCC(c2ccccc2)CC1)Nc1cnn(Cc2cccc(F)c2)c1 | -14
Cc1ccc2nc(Cc3ccc(NC(=O)CCc4nc5ccccc5[nH]4)cc3)[nH]c2c1 | 223
Cn1c2ccccc2c2c3c(c4c5ccccc5n(CCC#N)c4c21)CNC3=O | -63
Cc1nc(-c2ccc(Cl)cc2)sc1CCNC(=O)C1CCCCC1 | -51
O=C1CCC2(CCN1)CCN(c1nc3ccccc3s1)CC2 | 159
OCCn1c(-c2cccc(-n3cccn3)c2)nc2ccccc21 | -45
Cc1[nH]n(-c2ccccc2)c(=O)c1N=Nc1c(C)n(C)n(-c2ccccc2)c1=O | -92*
O=C(O)c1ccc2nc(-c3ccccn3)[nH]c2c1 | 270
Cn1c(=O)n(CC(=O)O)c2ccccc21 | -6
CN=C(NC#N)Nc1ccc(C2=NNC(=O)CC2C)cc1 (stereo not given) | 14
COc1ccc(-c2cc3c(n(C)c2=O)CCN(C(=O)CCc2c(C)noc2C)C3)c2ccc(C)nc12 | -3
COc1ccccc1-c1cc(C(=O)NCc2noc(-c3ccc(Cl)cc3)n2)[nH]n1 | -60
Cc1nc2ccc(CC(=O)NCC(=O)NC3CC3)cc2[nH]1 | -5
Cc1ccc(CNC(=O)Cn2ncc3c(N4CCCCCC4)ncnc32)cc1 | -44
CCCN1CCN(CCCNC(=O)C2=C(C)C(=O)OC23CCN(CC)CC3)CC1 | 69
CC(C)(C)CC(=O)N1CCC2(CC1)COCCN(c1ncccn1)C2 | -6
COc1ccc(C(=O)Nc2ccc(-c3nc(-c4ccc(C)cc4)co3)cc2)cc1OC | 15
Cc1nc(C)c2c(n1)CCN(C1CCOCC1)CC2 | 60
COc1cccc(CN2CCOCC2c2nccc(N3CCCC3)n2)c1 (stereo not given) | -6
Nc1nnc(Cc2nnc(N)s2)s1 | 15
CCOC(=O)c1cc(-c2nc(-c3ccccc3)cs2)c(C)nc1C(F)(F)F | -36
O=C(CCCN1CCN(c2ccccn2)CC1)c1ccc(F)cc1 | 9

Screening results as filed in PubChem.
